From PubChem BioAssay AID1159580 (chemical genetic matrix, 2015)
The campaign covered roughly 5,500 compounds. About 2,000 (36%) were called active. Not shown: some 18% with an inconclusive outcome. Cut-off read from the data, not from the text of the source: active = normalized growth mostly below about 0.91 (no sharp cut-off); inconclusive = no clear call, values can overlap the other calls; inactive = mostly above about 0.92. Some of the results follow.

Assay: chemical genetic growth profiling, strain panel (AID 1159580);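 note: tested at 20 µM; growth read once vehicle control cultures reached saturation at 30 °C; 1 = growth at the plate median or of vehicle wells; lower values mean less growth of the strain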
Settings: S. cerevisiae deletion strains, growth OD

Measured: normalized growth

COc1cc(NS(C)(=O)=O)ccc1Nc1c2ccccc2nc2ccccc12
inactive: locus YAL040C, strain CLN3, stronger effect = lower value 0.985 | locus YCL061C, strain MRC1 (second series), stronger effect = lower value 0.981 | locus YDR363W, strain ESC2, stronger effect = lower value 0.916 | locus YER002W, strain NOP16, stronger effect = lower value 0.989 | locus YGR078C, strain PAC10, stronger effect = lower value 0.985 | locus YGR229C, strain SMI1, stronger effect = lower value 0.955 | locus YNL128W, strain TEP1, stronger effect = lower value 1.02 | locus YNL175C, strain NOP13, stronger effect = lower value 1 | locus YNL197C, strain WHI3, stronger effect = lower value 0.967 | locus YNL224C, strain SQS1, stronger effect = lower value 0.98 | locus YNL322C, strain KRE1, stronger effect = lower value 0.965 | locus YOR083W, strain WHI5 (second series), stronger effect = lower value 0.975 | locus YPL055C, strain LGE1, stronger effect = lower value 0.902

COc1cc(NS(C)(=O)=O)ccc1Cc1c2ccccc2nc2ccccc12
active: locus YAL021C, strain ccr4, stronger effect = lower value 0.785 | locus YBR009C, strain hhf1, stronger effect = lower value 0.828 | locus YCL016C, strain dcc1, stronger effect = lower value 0.476 | locus YCL061C, strain MRC1, stronger effect = lower value 0.867 | locus YDL005C, strain med2, stronger effect = lower value 0.681 | locus YDR069C, strain doa4, stronger effect = lower value 0.842 | locus YER016W, strain bim1, stronger effect = lower value 0.909 | locus YFR010W, strain ubp6, stronger effect = lower value 0.877 | locus YJL092W, strain hpr5, stronger effect = lower value 0.712 | locus YJL115W, strain asf1, stronger effect = lower value 0.341 | locus YLR027C, strain aat2, stronger effect = lower value 0.916 | locus YLR221C, strain rsa3, stronger effect = lower value 0.899 | locus YLR320W, strain mms22, stronger effect = lower value 0.208 | locus YNL322C, strain KRE1 (second series), stronger effect = lower value 0.822 | locus YOR080W, strain dia2, stronger effect = lower value 0.494 | locus YOR290C, strain snf2, stronger effect = lower value 0.823
inactive: locus YAL026C, strain drs2, stronger effect = lower value 1 | locus YAL030W, strain snc1, stronger effect = lower value 0.971 | locus YBL061C, strain skt5, stronger effect = lower value 1.01 | locus YBR023C, strain chs3, stronger effect = lower value 0.988 | locus YBR171W, strain sec66, stronger effect = lower value 1.02 | locus YBR231C, strain swc5, stronger effect = lower value 0.969 | locus YBR279W, strain paf1, stronger effect = lower value 0.988 | locus YCL011C, strain gbp2, stronger effect = lower value 0.939 | locus YCL069W, strain vba3, stronger effect = lower value 1 | locus YCR088W, strain abp1, stronger effect = lower value 0.986 | locus YDL040C, strain nat1, stronger effect = lower value 0.994 | locus YDR001C, strain nth1, stronger effect = lower value 0.999 | locus YDR137W, strain rgp1, stronger effect = lower value 1.1 | locus YDR159W, strain sac3, stronger effect = lower value 0.947 | locus YDR195W, strain ref2 1.05 | locus YDR297W, strain sur2, stronger effect = lower value 0.96 | locus YDR334W, strain swr1, stronger effect = lower value 1.01 | locus YDR335W, strain msn5, stronger effect = lower value 0.993 | locus YDR392W, strain spt3, stronger effect = lower value 0.795 | locus YEL003W, strain gim4, stronger effect = lower value 0.966 | locus YEL037C, strain rad23, stronger effect = lower value 0.979 | locus YEL061C, strain CIN8 (second series), stronger effect = lower value 0.982 | locus YER015W, strain faa2, stronger effect = lower value 0.986 | locus YER111C, strain swi4, stronger effect = lower value 1.01 | locus YER155C, strain BEM2 (second series), stronger effect = lower value 0.885 | locus YGL167C, strain pmr1, stronger effect = lower value 1 | locus YGL173C, strain kem1, stronger effect = lower value 0.991 | locus YGL227W, strain vid30, stronger effect = lower value 0.994 | locus YGL240W, strain doc1, stronger effect = lower value 0.892 | locus YGL253W, strain hxk2, stronger effect = lower value 0.996 | locus YHR013C, strain ard1, stronger effect = lower value 0.874 | locus YHR027C, strain rpn1, stronger effect = lower value 0.978 | locus YHR030C, strain SLT2, stronger effect = lower value 0.974 | locus YHR079C, strain IRE1, stronger effect = lower value 0.946 | locus YHR142W, strain chs7, stronger effect = lower value 0.964 | locus YJL095W, strain BCK1 (second series), stronger effect = lower value 0.986 | locus YJL095W, strain BCK1, stronger effect = lower value 1 | locus YJL129C, strain trk1, stronger effect = lower value 0.933 | locus YJL154C, strain vps35, stronger effect = lower value 0.998 | locus YJL164C, strain tpk1, stronger effect = lower value 0.918 | locus YJL166W, strain qcr8, stronger effect = lower value 0.945 | locus YJR066W, strain TOR1, stronger effect = lower value 0.919 | locus YKL160W, strain elf1, stronger effect = lower value 0.985 | locus YKR026C, strain gcn3, stronger effect = lower value 0.998 | locus YKR091W, strain srl3, stronger effect = lower value 1 | locus YLL001W, strain dnm1, stronger effect = lower value 0.936 | locus YLL026W, stronger effect = lower value 0.977 | locus YLL041C, strain sdh2, stronger effect = lower value 0.99 | locus YLR113W, strain HOG1, stronger effect = lower value 0.971 | locus YLR258W, strain gsy2, stronger effect = lower value 0.969 | locus YLR262C, strain YPT6 (second series), stronger effect = lower value 1 | locus YLR342W, strain FKS1, stronger effect = lower value 0.927 | locus YLR357W, strain rsc2, stronger effect = lower value 0.987 | locus YLR370C, strain arc18, stronger effect = lower value 0.923 | locus YLR384C, strain iki3, stronger effect = lower value 0.994 | locus YML120C, strain ndi1, stronger effect = lower value 0.956 | locus YMR058W, strain fet3, stronger effect = lower value 0.949 | locus YMR125W, strain sto1, stronger effect = lower value 0.98 | locus YMR129W, stronger effect = lower value 0.984 | locus YMR205C, strain PFK2, stronger effect = lower value 0.947 | locus YMR231W, strain pep5, stronger effect = lower value 1 | locus YNL071W, strain lat1, stronger effect = lower value 0.987 | locus YNL183C, strain NPR1, stronger effect = lower value 0.952 | locus YNL209W, strain ssb2, stronger effect = lower value 0.986 | locus YNL248C, strain rpa49, stronger effect = lower value 0.945 | locus YNR049C, strain mso1, stronger effect = lower value 0.989 | locus YOR001W, strain rrp6, stronger effect = lower value 0.915 | locus YOR070C, strain gyp1, stronger effect = lower value 0.984 | locus YOR083W, strain WHI5, stronger effect = lower value 0.934 | locus YOR106W, strain vam3, stronger effect = lower value 0.926 | locus YOR231W, strain MKK1, stronger effect = lower value 1.01 | locus YOR265W, strain rbl2, stronger effect = lower value 0.985 | locus YOR270C, strain vph1, stronger effect = lower value 0.935 | locus YPL051W, strain arl3, stronger effect = lower value 0.992 | locus YPL078C, strain atp4, stronger effect = lower value 1.02 | locus YPL106C, strain sse1, stronger effect = lower value 1.02 | locus YPL240C, strain hsp82, stronger effect = lower value 0.991 | locus YPL256C, strain CLN2, stronger effect = lower value 0.944
